Measurements reported in PubChem BioAssay (Tox21).
Inconclusive results are not listed. Where a call stands in place of a potency, no number is given. Unmarked numbers belong to inactive results. The source made the active and inactive calls. Unless noted, calls come from the whole dose curve.

Tests used:
[1] = qHTS assay to identify small molecule agonists of the vitamin D receptor (VDR) signaling pathway - cell viability counter screen (AID 743224; active = well fitted curve in the direction sought with a large enough effect in the repeat runs; an effect the other way counts as inactive or inconclusive; note: series mostly up to about 63 µM; nearly all actives have a fitted effect of over 50% in size)
Summary of the method: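 Cells: VDR-bla, 2,000/well, settled 4 h. Treatment: compounds in DMSO, 16 h, 37C/5% CO2. Readout: CellTiter-Glo luminescence after 30 min RT.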

[2] = qHTS assay to identify small molecule agonists of the NFkB signaling pathway (AID 1159509; active = well fitted curve in the direction sought with a large enough effect in the signal ratio in the repeat runs, not every such curve was filed as active; the % refers to the signal ratio; note: series mostly up to about 61 µM)
Summary of the method: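 Beta-lactamase reporter assay run in quantitative high-throughput format on an NF-kB-responsive ME-180 line, with 5 hr compound treatment and a FRET-based blue/green fluorescence readout.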

[3] = qHTS assay to identify small molecule agonists of the NFkB signaling pathway - cell viability counter screen (AID 1159515); note: series mostly up to about 61 µM; nearly all actives have a fitted effect of over 55% in size
Summary of the method: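 Cells are seeded (2,000 NFkB-bla ME-180 per well), rested overnight, and dosed with DMSO-dissolved compounds for 5 hr at 37 C. Viability is then read by CellTiter-Glo luminescence after 30 min at room temperature.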

[4] = qHTS assay to identify small molecule agonists of the endoplasmic reticulum stress response signaling pathway (AID 1159516; active = well fitted activation curve with a large enough effect in the signal ratio in the repeat runs, not every such curve was filed as active; the % refers to the signal ratio)
Summary of the method: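 Cells are seeded at 1,500 per well and incubated overnight. Compounds in DMSO are added for 5 hr at 37 C, then beta-lactamase FRET substrate for 2 hr at room temperature, and fluorescence at 460 and 530 nm is measured.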

[5] = qHTS assay to identify small molecule agonists of the endoplasmic reticulum stress response signaling pathway - cell viability counter screen (AID 1159517);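 note: HeLa cells carrying an ER stress response element beta-lactamase reporter; series mostly up to about 61 µM; nearly all actives have a fitted effect of over 50% in size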
Summary of the method: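 Cytotoxicity of test compounds toward ESRE-bla HeLa cells was assessed after 5 hr exposure. The luminescent CellTiter-Glo signal was measured 30 min after reagent addition.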

[6] = qHTS assay to identify small molecule antagonists of the retinoid-related orphan receptor gamma (ROR-gamma) signaling pathway - cell viability counter screen (AID 1159520; active = well fitted curve in the direction sought with a large enough effect in the repeat runs; an effect the other way counts as inactive or inconclusive; note: nearly all actives have a fitted effect of over 50% in size; note: potency is the fitted concentration of half-maximal effect)
Summary of the method: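 Tet-on ROR gamma CHO cells (1,000/well) were plated 4 hr, given compounds in DMSO for 2 hr at 37 C, then induced with 1 uM final doxycycline for 16 hr. Viability was read as ATP by CellTiter-Glo luminescence after 30 min.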

[7] = target: Nuclear receptor ROR-gamma (Homo sapiens) (UniProt P51449); assay: qHTS assay to identify small molecule antagonists of the retinoid-related orphan receptor gamma (ROR-gamma) signaling pathway (AID 1159521; active = well fitted curve in the direction sought with a large enough effect in the repeat runs; an effect the other way counts as inactive or inconclusive;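 note: CHO cells with doxycycline inducible ROR-gamma driving an RORE luciferase reporter; top concentration of the series differs between compounds; nearly all actives have a fitted effect of over 50% in size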)
Summary of the method: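 Tet-on RORγ CHO cells carrying a ROR response element–luciferase reporter were pretreated with compounds for 2 h, then induced with 1 uM (final) doxycycline hyclate for 16 h at 37 C. Antagonism was read as decreased ONE-Glo luminescence.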

[8] = qHTS assay to identify small molecule agonists of the AP-1 signaling pathway - cell viability counter screen (AID 1159525); note: nearly all actives have a fitted effect of over 55% in size
Summary of the method: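 Each titration point was normalised to DMSO and tetra n-octyl ammonium bromide controls. The read was Cell Titer Glo luminescence after 30 min at RT, following 5 h compound exposure of ME-180 AP-1-bla cells at 37 °C.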

[9] = qHTS assay to identify small molecule agonists of the AP-1 signaling pathway (AID 1159526)
[10] = qHTS assay to identify small molecule antagonists of the vitamin D receptor (VDR) signaling pathway - cell viability counter screen (AID 743225; active = well fitted curve in the direction sought with a large enough effect in the repeat runs; an effect the other way counts as inactive or inconclusive; note: nearly all actives have a fitted effect of over 50% in size)
Summary of the method: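 VDR-bla HEK 293T cells, 4 h pre-incubation at 37C, then compound plus 1-alpha,25-dihydroxyvitamin D3 (3 nM final) for 16 h. After the beta-lactamase FRET read, CellTiter-Glo was added to the same wells; luminescence after 30 min at room temperature.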

Row | Compound | activity change, negative = cytotoxicity [1] | activation [2] | activity, negative = cytotoxic [3] | activation [4] | activity change, negative = cytotoxicity [5] | activity, negative = cytotoxicity [6] | activity change, negative = inhibition [7] | viability change, negative = cytotoxic [8] | activation [9] | outcome [1] | outcome [2] | outcome [3] | outcome [4] | outcome [5] | Potency [6] | Potency [7] | outcome [8] | Potency [9] | outcome [10]
1 | FC(F)(F)C(F)(F)C(F)(F)C(F)(F)C(F)(F)C(F)(F)C(F)(F)C(F)(F)C(F)(F)C(F)(F)F | 9.06% [at 5.95 µM] | -0.0985% [at 6.95 µM] | 0.724% [at 6.95 µM] | -9% [at 6.95 µM] | -26.7% [at 6.95 µM] | 0.201% [at 8.39 µM] | 29.3% [at 8.39 µM] | -11.9% [at 6.97 µM] | 7.26% [at 6.97 µM] |  |  |  |  |  |  |  |  |  | 
2 | NC(N)=NS(=O)(=O)c1ccc(N)cc1 |  |  |  |  |  |  |  |  |  | inactive | inactive | inactive | inactive | inactive | inactive | inactive | inactive | inactive | 
3 | Cc1onc(-c2ccccc2)c1-c1ccc(S(N)(=O)=O)cc1 |  |  |  |  |  |  |  |  |  |  | inactive | inactive | inactive | inactive | inactive | inactive | inactive | inactive | 
4 | O=[N+]([O-])c1ccc(Oc2ccc([N+](=O)[O-])cc2)cc1 |  |  |  |  |  |  |  |  |  | inactive | inactive | inactive | inactive | inactive | inactive | inactive | inactive | inactive | 
5 | COc1ccc(NC(C)=O)cc1 |  |  |  |  |  |  |  |  |  | inactive | inactive | inactive | inactive | inactive | inactive | inactive | inactive | inactive | 
6 | NC(CS)C(=O)O (centres undefined) |  |  |  |  |  |  |  |  |  | inactive | inactive | inactive | inactive | inactive | inactive | inactive | inactive | inactive | 
7 | O=c1[nH]c(=O)n([C@H]2O[C@H](CO)[C@@H](O)[C@@H]2O)cc1/C=C\Br |  |  |  |  |  |  |  |  |  | inactive | inactive | inactive | inactive | inactive | inactive | inactive | inactive | inactive | 
8 | NS(=O)(=O)c1cc(C2(O)NC(=O)c3ccccc32)ccc1Cl (centres undefined) |  |  |  |  |  |  |  |  |  | inactive | inactive | inactive | inactive | inactive | inactive | inactive | inactive | inactive | inactive
9 | Cn1ccc2cc3c(cc21)CCN3C(=O)Nc1cccnc1 |  |  |  |  |  | -0.672% [at 19 µM] | 207% [at 19 µM] | 0.227% [at 15.8 µM] | -5.75% [at 15.8 µM] | inactive | inactive | inactive | inactive | inactive |  |  |  |  | 
10 | CCCCCCCCCCCCCCCCCCOCC(O)CO (centres undefined) |  |  |  |  |  |  |  |  |  | inactive | inactive | inactive | inactive | inactive | inactive | inactive | inactive | inactive | 
11 | NC1CCN(c2cccc(Cl)n2)CC1 |  |  |  |  |  |  |  |  |  | inactive | inactive | inactive | inactive | inactive | inactive | inactive | inactive | inactive | 
12 | O=C(O)C(O)[C@H](O)[C@@H](O)[C@H](O)[C@H](O)CO (some centres undefined) |  |  |  |  |  |  |  |  |  | inactive | inactive | inactive | inactive | inactive | inactive | inactive | inactive | inactive | inactive
13 | CCC(C)(C)C1CCC(OC)CC1 (centres undefined) |  |  |  |  |  |  |  |  |  | inactive | inactive | inactive | inactive | inactive | 48.6 µM (active) | inactive | inactive | inactive | inactive
14 | CC1=CC(C)C(C=O)C(C)C1 (centres undefined) |  |  |  |  |  |  |  |  |  | inactive | inactive | inactive | inactive | inactive | inactive | inactive | inactive | inactive | inactive
15 | Cc1ncc(CSSCc2cnc(C)c(O)c2CO)c(CO)c1O |  |  |  |  |  |  |  |  |  | inactive | inactive | inactive | inactive | inactive | inactive | inactive | inactive | inactive | inactive
16 | CC1=CC(=O)CCC1 |  |  |  |  |  |  |  |  |  | inactive | inactive | inactive | inactive | inactive | inactive | inactive | inactive | inactive | inactive
17 | Nc1ncnc2c1ncn2Cc1c(F)cccc1Cl |  |  |  |  |  |  |  |  |  | inactive | inactive | inactive | inactive | inactive | inactive | inactive | inactive | inactive | inactive
18 | OCCCCCCO |  |  |  |  |  |  |  |  |  | inactive | inactive | inactive | inactive | inactive | inactive | inactive | inactive | inactive | inactive
19 | Nc1cc(C(Cl)=C(Cl)Cl)c(S(N)(=O)=O)cc1S(N)(=O)=O |  |  |  |  |  |  |  |  |  | inactive | inactive | inactive | inactive | inactive | inactive | inactive | inactive | inactive | inactive
20 | Oc1cc(O)c2c(c1)O[C@H](c1ccc(O)c(O)c1)[C@H](O)C2 |  |  |  |  |  |  |  |  |  | inactive | inactive | inactive | inactive | inactive | inactive | inactive | inactive | inactive | inactive
21 | Cc1ccc(N)cc1[N+](=O)[O-] |  |  |  |  |  |  |  |  |  | inactive | inactive | inactive | inactive | inactive | inactive | inactive | inactive | inactive | inactive
22 | CNc1ncnc2nc[nH]c12 |  |  |  |  |  |  |  |  |  | inactive | inactive | inactive | inactive | inactive | inactive | inactive | inactive | inactive | inactive
23 | O=C(O)Cc1cc(I)c(Oc2cc(I)c(O)c(I)c2)c(I)c1 |  |  |  |  |  |  |  |  |  | inactive | inactive | inactive | inactive | inactive | inactive | inactive | inactive | inactive | inactive
24 | CCCCC=O |  |  |  |  |  |  |  |  |  | inactive | inactive | inactive | inactive | inactive | inactive | inactive | inactive | inactive | inactive
